The source of these data is PubChem BioAssay.

SMILES strings stand for the structures. For some assays here: Entries with a potency or affinity are not part of this list. The source made the active and inactive calls. Unless noted, the rule behind the calls is not given here.

Test [1] is described as follows: antimalarial activity against Dd2 strain (AID 2302;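 active = growth inhibition above 50% at the single 2 µM test dose, taken to imply half-maximal potency below 2 µM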;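 note: 0% = DMSO untreated growth and 100% = chloroquine plus artemisinin killed control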). To be noted: P. falciparum Dd2 in RBCs, LDH growth readout, 72 h; at 2 µM; stronger effect = higher value.
Test [2] can be described thus: human hepatoma cell viability loss – ATP luminescence, cytotoxicity control for P. falciparum antimalarial project, primary screen (AID 2303;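 active = inhibition above 50%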;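 note: 0% = DMSO wells and 100% = digitonin-killed cells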). To be noted: HepG2 viability, 24-48 h, at 10 µM, stronger effect = higher value.
In test [3] the target is L-lactate dehydrogenase (Plasmodium falciparum (isolate CDC / Honduras)) (UniProt Q27743). The test is described as follows: PfLDH activity inhibition – cell lysate, 3D7 strain, counter-screen for P. falciparum growth inhibition project (AID 2304).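 Note: 0% = vehicle and 100% = reference inhibitor.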 To be noted: P. falciparum 3D7 crude extract, LDH APAD/NBT absorbance; at 2 µM; stronger effect = higher value. Background: Counterscreens check selectivity or assay interference.

Test [4] can be described thus: inhibition of 3D7 malaria parasite growth – strain 3D7 (AID 2306).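 Note: 0% = DMSO wells and 100% = chloroquine plus artemisinin control wells.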 The settings on record: P. falciparum 3D7 erythrocytic growth, LDH absorbance, 72 h; at 2 µM; stronger effect = higher value.
Test [5] concerns the target Calcium-dependent protein kinase 1 (Plasmodium falciparum (isolate 3D7)) (UniProt P62344). The test is described as follows: PfCDPK1 kinase inhibitors, biochemical, TCAMS library (AID 1159585; cut-off not given, nearly all actives have IC50 up to about 0.98 µM;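 note: inhibitors leave more ATP so luminescence rises with inhibition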). To be noted: recombinant PfCDPK1, Kinase-Glo ATP depletion luminescence. In general terms: In Kinase-Glo more light means more ATP remaining.
Test [6] deals with Plasmodium falciparum protein kinase 6 (PK6, PF3D7_1337100) (UniProt Q8IDW1). The test is described as follows: PfPK6 kinase inhibitors, biochemical, TCAMS library (AID 1159586). The settings on record: recombinant PfPK6, Kinase-Glo ATP depletion luminescence.
Test [7] concerns the target Protein kinase 7 (PK7), Plasmodium falciparum 3D7 (PF3D7_0213400) (UniProt Q7YTF7). The test is described as follows: inhibition of Plasmodium PK7 catalytic activity – biochemical, TCAMS antimalarial set, Kinase-Glo luminescence (AID 1159587). To be noted: recombinant PfPK7, Kinase-Glo ATP depletion luminescence.
In test [8] the target is Calcium-dependent protein kinase 4 (Plasmodium falciparum (isolate 3D7)) (UniProt Q8IBS5). The test is described as follows: PfCDPK4 kinase inhibitors, biochemical, TCAMS library (AID 1159588; cut-off not given, nearly all actives have IC50 up to about 0.91 µM). To be noted: recombinant PfCDPK4, Kinase-Glo ATP depletion luminescence.
Chain of Calcium-dependent protein kinase 4 (Plasmodium falciparum (isolate 3D7)) (Q8IBS5 whole entry, looked up): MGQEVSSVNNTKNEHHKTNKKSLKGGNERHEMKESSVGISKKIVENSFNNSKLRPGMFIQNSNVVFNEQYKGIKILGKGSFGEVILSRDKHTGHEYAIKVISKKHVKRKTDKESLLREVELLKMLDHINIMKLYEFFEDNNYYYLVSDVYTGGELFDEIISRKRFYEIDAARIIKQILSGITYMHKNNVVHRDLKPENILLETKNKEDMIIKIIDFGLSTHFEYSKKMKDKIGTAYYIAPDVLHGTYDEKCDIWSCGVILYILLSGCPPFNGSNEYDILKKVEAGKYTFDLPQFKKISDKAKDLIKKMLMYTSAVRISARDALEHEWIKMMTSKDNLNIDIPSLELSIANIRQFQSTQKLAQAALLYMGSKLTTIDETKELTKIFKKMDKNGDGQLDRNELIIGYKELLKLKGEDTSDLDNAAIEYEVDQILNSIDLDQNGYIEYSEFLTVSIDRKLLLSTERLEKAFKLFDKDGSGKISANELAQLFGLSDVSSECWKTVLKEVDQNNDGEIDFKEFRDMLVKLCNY

Chain of L-lactate dehydrogenase (Plasmodium falciparum (isolate CDC / Honduras)) (Q27743 whole entry, looked up): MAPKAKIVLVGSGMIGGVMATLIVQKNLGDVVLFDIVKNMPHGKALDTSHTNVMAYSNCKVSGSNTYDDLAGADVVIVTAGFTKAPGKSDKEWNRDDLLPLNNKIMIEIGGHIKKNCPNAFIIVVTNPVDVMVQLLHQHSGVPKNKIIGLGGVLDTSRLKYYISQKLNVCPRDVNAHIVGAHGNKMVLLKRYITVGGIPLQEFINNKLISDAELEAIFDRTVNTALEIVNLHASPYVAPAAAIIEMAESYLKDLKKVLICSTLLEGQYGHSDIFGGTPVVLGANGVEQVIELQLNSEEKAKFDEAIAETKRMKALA
Chain of Plasmodium falciparum protein kinase 6 (PK6, PF3D7_1337100) (Q8IDW1 1-305): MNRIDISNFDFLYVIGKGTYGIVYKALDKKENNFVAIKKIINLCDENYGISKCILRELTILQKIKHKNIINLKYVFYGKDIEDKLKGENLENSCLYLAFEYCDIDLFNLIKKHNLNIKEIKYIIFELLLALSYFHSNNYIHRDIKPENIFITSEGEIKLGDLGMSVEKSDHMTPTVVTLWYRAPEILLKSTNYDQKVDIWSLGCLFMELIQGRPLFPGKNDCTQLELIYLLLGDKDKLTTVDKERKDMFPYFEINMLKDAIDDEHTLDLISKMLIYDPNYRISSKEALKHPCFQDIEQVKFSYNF
Chain of Protein kinase 7 (PK7), Plasmodium falciparum 3D7 (PF3D7_0213400) (Q7YTF7 1-343): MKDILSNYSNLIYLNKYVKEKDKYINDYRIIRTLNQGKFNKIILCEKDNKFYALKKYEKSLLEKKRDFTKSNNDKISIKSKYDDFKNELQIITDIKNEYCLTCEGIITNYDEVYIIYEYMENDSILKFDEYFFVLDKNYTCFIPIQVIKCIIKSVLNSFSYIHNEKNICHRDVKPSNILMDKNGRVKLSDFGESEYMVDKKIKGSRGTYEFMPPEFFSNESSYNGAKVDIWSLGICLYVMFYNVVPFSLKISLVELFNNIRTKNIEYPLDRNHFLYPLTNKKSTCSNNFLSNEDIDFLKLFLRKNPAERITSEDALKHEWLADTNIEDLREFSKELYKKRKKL
Chain of Calcium-dependent protein kinase 1 (Plasmodium falciparum (isolate 3D7)) (P62344 whole entry, looked up): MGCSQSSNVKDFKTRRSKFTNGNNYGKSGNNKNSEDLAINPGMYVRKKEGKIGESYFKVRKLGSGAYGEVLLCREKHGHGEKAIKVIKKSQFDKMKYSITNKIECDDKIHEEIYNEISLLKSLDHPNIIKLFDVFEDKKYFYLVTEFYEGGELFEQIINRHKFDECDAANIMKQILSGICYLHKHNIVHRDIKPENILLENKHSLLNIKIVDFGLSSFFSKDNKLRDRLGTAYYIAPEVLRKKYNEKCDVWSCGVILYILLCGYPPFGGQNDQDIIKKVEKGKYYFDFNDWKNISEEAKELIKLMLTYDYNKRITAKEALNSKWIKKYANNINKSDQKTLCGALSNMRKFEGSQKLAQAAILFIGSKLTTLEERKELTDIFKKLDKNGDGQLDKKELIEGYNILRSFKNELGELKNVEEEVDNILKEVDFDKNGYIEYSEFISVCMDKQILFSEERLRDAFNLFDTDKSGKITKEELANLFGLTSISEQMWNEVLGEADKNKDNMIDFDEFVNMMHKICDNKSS

Broadly, the inhibition is the change of the read-out against control, counted positive when it falls. Consider `Cc1ccc(NC(=O)N2CCN(CCCCCNC(=O)/C=C/c3ccc(Cl)c(Cl)c3)CC2)cc1C`, for which the growth inhibition was -5% (inactive) in test [1] and 94% (active) in test [4]. For the same molecule, the inhibition is 7% (inactive) in test [2] and 0% (inactive) in test [3]. Besides, the outcome in test [5], in test [6], in test [7] and in test [8] was inactive.
For the molecule `CCC(Nc1noc(-c2c(-c3ccccc3)noc2C)n1)c1ccccc1` (configuration not stated), the values for the growth inhibition in test [1] and in test [4] were 85% (active) and 99% (active), respectively. For the same molecule, the inhibition in test [2] was 4% (inactive); in test [3], 1% (inactive). The outcome in test [5], in test [6], in test [7] and in test [8] was inactive.
In the case of `Cc1cc2c(cc1Cl)N(C(=O)Nc1cc(F)cc(-c3cncnc3)c1)CC2`, the growth inhibition in test [1] was 59% (active); in test [4] it was 96% (active). Besides, the inhibition in test [2] was -4% (inactive); in test [3], -6% (inactive). The outcome in test [5], in test [6], in test [7] and in test [8] was inactive.
Consider `NC(N)=NN=Cc1c2ccccc2c(Cl)c2c(Cl)cccc12`, for which the growth inhibition is 72% (active) in test [1] and 91% (active) in test [4]. For the same molecule, the inhibition in test [2] is 71% (active); in test [3] it was -3% (inactive). Moreover, the outcome in test [5], in test [6], in test [7] and in test [8] was inactive.
